This experiment concerns HFF. As to the kind of experiment: cell viability relative to DMSO control; higher = less cytotoxic. Particulars: 1 µM; 72 h. The protocol:
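Single-dose cytotoxicity screen of the MMV Pandemic Response Box at 1 uM on human foreskin fibroblasts (HFF), 72 h at 37 C. Viability measured by MTT (OD 550 nm) and normalised to the DMSO control (% survival).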

Take `Nc1nc2c(ncn2COCCO)c(=O)[nH]1`: the cell viability stood at 68.8%.

With `CCNC(=O)Nc1cn2c(-c3ncc(CC)cn3)cc(-c3cccnc3)cc2n1`, the cell viability worked out at 71.6%.

Take `CCC[C@H](NC(=O)[C@@H]1[C@H]2CCC[C@H]2CN1C(=O)[C@@H](NC(=O)[C@@H](NC(=O)c1cnccn1)C1CCCCC1)C(C)(C)C)C(=O)C(=O)NC1CC1`: the cell viability came to 61.8%.

In the case of `N=C(N)c1ccc(COc2ccc(Cl)cc2)cc1`, the cell viability is 65.4%.

Consider `FC(F)(F)c1cc(C(F)(F)F)c2ccc3nc(-c4nnco4)cn3c2n1`, for which the cell viability came out at 67.3%.

`CC(=O)N1CCN(c2ccc(OCC3COC(Cn4ccnc4)(c4ccc(Cl)cc4Cl)O3)cc2)CC1` (stereo not given) showed a cell viability of 62.9%.

In turn, `N[C@@H]1CN(c2c(F)cc3c(=O)c(C(=O)O)cn([C@@H]4C[C@@H]4F)c3c2Cl)CC12CC2` yielded a cell viability of 60.8%.

`O=C(NO)C1(CS(=O)(=O)c2ccc(Oc3ccc(Cl)cc3)cc2)CCOCC1` gave a cell viability of 72.6%.

In turn, `CCC(C)n1ncn(-c2ccc(N3CCN(c4ccc(OCC5COC(Cn6cncn6)(c6ccc(Cl)cc6Cl)O5)cc4)CC3)cc2)c1=O` (stereo not given) displayed a cell viability of 78.2%.

In turn, `CCc1ccc(C2CC(C(F)(F)F)n3ncc(C(=O)NCc4ccc(OC)cc4)c3N2)cc1` (stereo not given) returned a cell viability of 76.2%.

As to `c1cc(CN2CCCNCCNCCCNCC2)ccc1CN1CCCNCCNCCCNCC1`, the cell viability came to 63.9%.

Regarding `CCc1nc2ccccn2c1C(=O)NCc1ccccc1`, the cell viability worked out at 66.8%.

`COc1cc(C(C(=O)NC2CCCCC2)N(C(=O)Cc2c[nH]c3ccccc23)c2ccc(C(C)C)cc2)cc(OC)c1OC` (stereo not given) registered a cell viability of 66.3%.

Compound `O=C(c1nc2c(C(F)(F)F)cc(C3CC3)cn2c1Cl)N1CCN([C@H]2CC[C@H](O)CC2)C(=O)C1` had a cell viability of 61.7%.

`CC(C)Nc1nc2cc(Cl)c(Cl)cc2n1[C@H]1O[C@@H](CO)[C@H](O)[C@@H]1O` yielded a cell viability of 67.8%.

With `O=C(O)CCNC(=O)c1ccccc1`, the cell viability came out at 66.9%.

On to `CO/N=C(\C(=O)N[C@@H]1C(=O)N2C(C(=O)OCOC(=O)C(C)(C)C)=C(/C=C\c3scnc3C)CS[C@H]12)c1csc(N)n1`, for which the cell viability was found to be 66%.

The compound `c1ccc(-c2nnc3c4ccccc4c(N4CCNCC4)nn23)cc1` came in with a cell viability of 73.2%.

The compound `CCCCc1ccc(-c2cc(C(=O)O)cc(-c3ccc(Cl)cc3)n2)cc1` gave a cell viability of 68.9%.

Consider `COc1ccc(C(C)(C)C)cc1NC(=O)C(=O)c1ccc(OCCN2CCOCC2)c2ccccc12`, for which the cell viability is 69.1%.

The compound `O=C(NCc1ccccc1Cl)c1cnc2ccccc2n1` gave a cell viability of 71.4%.

The compound `Clc1ccc(COC(Cn2ccnc2)c2ccc(Cl)cc2Cl)c(Cl)c1` (stereo not given) displayed a cell viability of 66.8%.

In the case of `Cc1nc(-c2ccc(C3N(C)c4ccc(F)cc4C(=O)N3c3ccccc3)s2)cs1` (stereo not given), the cell viability came out at 65.2%.

As to `O=C(NNC(=S)Nc1ccc(Cl)cc1)c1ccncc1`, the cell viability turned out to be 64.2%.

Take `CCCCc1ccc(S(=O)(=O)Nc2cc(C)on2)cc1`: the cell viability was determined as 63.3%.

On to `CC(C)CCN1C(=O)C(C2=NS(=O)(=O)c3cc(NS(C)(=O)=O)ccc3N2)=C(O)[C@@H]2[C@H]3CC[C@H](C3)[C@@H]21`, for which the cell viability came to 67.8%.

As for `COc1cc2c(O)c3c(c(-c4ccc5c(c4)OCO5)c2cc1OC)C(=O)OC3`, the cell viability turned out to be 66.8%.

The compound `Cc1cc(CCOc2c(C)cc(-c3nnn(C)n3)cc2C)on1` yielded a cell viability of 69.2%.

Turning to `Nc1nc(O)c2ncn([C@@H]3O[C@H](CO)[C@@H](O)[C@H]3F)c2n1`, the cell viability was determined as 68.9%.

The compound `Nc1nc(F)nc2c1ncn2[C@H]1O[C@@H](CO)[C@H](O)[C@@H]1O` registered a cell viability of 65%.

For `Nc1nc(-c2ccccc2)nc2c1ncn2[C@@H]1O[C@H](COS(=O)(=O)NC(=O)c2ccccc2O)[C@@H](O)[C@H]1O`, the cell viability worked out at 72.2%.

The compound `Cc1nc2ccc(Oc3ccccc3)cc2c2c1CCN2CCc1ccccc1` returned a cell viability of 76.7%.

`COc1ccc2sc3c(c2c1)NC(C)CNC3=O` (stereo not given) gave a cell viability of 82.1%.

For the compound `OC(Cn1cncn1)(Cn1cncn1)c1ccc(F)cc1F`, the cell viability worked out at 66.7%.

`O=C(O)C(Cc1c[nH]c2ccccc12)N1C(=O)c2ccccc2C1=O` (stereo not given) yielded a cell viability of 68.5%.

`Cc1c(F)cccc1NC(=O)Nc1ccc(Cl)c(S(=O)(=O)[C@H]2CCCNC2)c1O` showed a cell viability of 60.8%.

Compound `O=C(Nc1nnc(-c2ccc(Cl)cc2)o1)c1ccc(F)cc1` showed a cell viability of 65.9%.

The compound `O=C(O)c1ccc(-c2ccc(O[C@H]3O[C@H](CO)[C@@H](O)[C@H](O)[C@@H]3O)cc2)cc1` yielded a cell viability of 63.9%.

Compound `CN(C/C=C/C#CC(C)(C)C)Cc1cccc2ccccc12` gave a cell viability of 64.9%.

`NCc1ccc(S(N)(=O)=O)cc1` yielded a cell viability of 61.5%.

In turn, `CC(C)(C)c1ccc(OCCn2nc(C(=O)O)c3ccccc3c2=O)cc1` had a cell viability of 70%.

The compound `Cc1ccccc1NC(=O)Nc1cccc([N+](=O)[O-])c1` returned a cell viability of 71.1%.

Compound `CC(C)(C)c1cccc(-c2nc3cc(C(=N)N)ccc3[nH]2)c1O` registered a cell viability of 64.8%.

The compound `Cc1cc(C2CCCCC2)n(O)c(=O)c1` displayed a cell viability of 78.2%.

Consider `Nc1nc(=O)[nH]cc1F`, for which the cell viability was found to be 64.8%.

In turn, `CCOC(=O)N1CCN(c2ccc(Cl)cc2)CC1` returned a cell viability of 64%.

On to `CCCCC(CC)CNC(=N)NC(=N)NCCCCCCNC(=N)NC(=N)NCC(CC)CCCC` (stereo not given), for which the cell viability came out at 63.4%.

As to `CN(C)CC(=O)Nc1ccc2[nH]c(=O)c3ccccc3c2c1`, the cell viability was determined as 59.3%.

In turn, `C[C@H](NC(=O)C(=O)Nc1ccccc1C(C)(C)C)C(=O)N[C@@H](CC(=O)O)C(=O)COc1c(F)c(F)cc(F)c1F` gave a cell viability of 55.9%.

On to `Cc1onc(-c2ccccc2Cl)c1C(=O)N[C@@H]1C(=O)N2[C@@H]1SC(C)(C)[C@@H]2C(=O)O`, for which the cell viability was found to be 69%.

In the case of `NCCCc1ccccc1C(=O)Nc1ncc([N+](=O)O)s1`, the cell viability amounted to 65%.

In turn, `COc1cc(C2C3=C(CC(C)(C)CC3=O)Nc3ccccc3N2C(C)=O)ccc1OCc1ccccc1` (stereo not given) came in with a cell viability of 67.1%.

As for `CC(C)C(=O)N[C@H]1[C@H]([C@H](O)[C@H](O)CO)OC(C(=O)O)=C[C@@H]1N=[N+]=[N-]`, the cell viability was determined as 56.6%.

Compound `CCCCCCCCCN1C[C@@H](O)[C@H](O)[C@@H](O)[C@@H]1CO` yielded a cell viability of 84.2%.

`Nc1nc2c(Cc3cccnc3)c[nH]c2c(=O)[nH]1`: the cell viability was 65.2%.

`O=C(O)c1ccc(-n2nc(-c3ccccc3O)nc2-c2ccccc2O)cc1`: the cell viability came out at 76.7%.

The compound `CC(C)(C)OC(=O)NCc1ccc(C(=O)N[C@H]2CCOC2=O)cc1` came in with a cell viability of 65.7%.

Compound `CC[C@@H]1C(=O)OC[C@@H]1Cc1cncn1C` had a cell viability of 62.8%.

`CCNC(=O)Nc1cc(-c2ccccc2)c(-c2cncc(C(=O)O)c2)cn1` returned a cell viability of 63.8%.

For `Cc1c(OCC(F)(F)F)ccnc1C[S+]([O-])c1nc2ccccc2[nH]1` (stereo not given), the cell viability was 66.4%.

In turn, `CC(C)Nc1ncnc2c1cnn2-c1ccc(Cl)cc1` had a cell viability of 71.9%.

For `CCCCCc1ccc(C(=O)NCCn2cc(CCCCCc3c[nH]c(N)n3)nn2)cc1`, the cell viability came out at 66.1%.

`CN(C)CCCOc1ccc(-c2ccc3ncc4c(c3c2)n(C2CCOCC2)c(=O)n4C)cn1`: the cell viability stood at 60.6%.

In the case of `CN(C(=O)C1(c2ccc(Cl)cc2)CCC1)c1ccccc1`, the cell viability was 63.2%.

Compound `Cn1cc(NC(=O)c2cc(NC(=O)c3ccc(/C=C/c4cnc5ccccc5c4)cc3)cn2C)cc1C(=O)NCCN1CCOCC1` had a cell viability of 69.2%.

`FC(F)(F)Oc1ccc(Nc2ccc3cccc(Cl)c3n2)cc1`: the cell viability stood at 56.3%.

The compound `COc1ccc(C)cc1NC(=O)c1ccc(S(=O)(=O)N2CCCCC2)cc1` displayed a cell viability of 76.4%.

In turn, `CCOC(=O)Nc1cc(NC(C)CC(C)CN(CC)CC)c2nc(-c3ccccc3)c(-c3ccccc3)nc2n1` (stereo not given) returned a cell viability of 78.5%.

Compound `COc1nc2ccc(Br)cc2cc1[C@@H](c1ccccc1)[C@@](O)(CCN(C)C)c1cccc2ccccc12` came in with a cell viability of 72.3%.

Compound `Cn1c2ccccc2c(=O)c2c(O)cccc21` came in with a cell viability of 65.8%.

Consider `COC1CC2CCC(C)C(O)(O2)C(=O)C(=O)N2CCCCC2C(=O)OC(C(C)CC2CCC(OCCO)C(OC)C2)CC(=O)C(C)/C=C(\C)C(O)C(OC)C(=O)C(C)CC(C)/C=C/C=C/C=C/1C` (stereo not given), for which the cell viability worked out at 60.8%.

`O=C(O)c1ccccc1Sc1ncnc2sc3c(c12)CCC3` returned a cell viability of 67.7%.

The compound `N#Cc1cc([N+](=O)[O-])ccc1Oc1ccccc1Cl` yielded a cell viability of 72.5%.

`Cc1ccc(NC(=O)c2ccc(CN3CCN(C)CC3)cc2)cc1Nc1nccc(-c2cccnc2)n1`: the cell viability worked out at 50.1%.

In the case of `N[C@H](CCC(=O)N[C@@H](Cc1c[nH]c2ccccc12)C(=O)O)C(=O)O`, the cell viability is 61.9%.

Turning to `COc1ccc(C[C@@H](C)[C@@H](C)Cc2ccc(OC)c(OC)c2)cc1OC`, the cell viability came out at 65.2%.

Turning to `O=C(O)[C@H]1C2CCC(CC2)[C@@H]1Nc1nc(-c2c[nH]c3ncc(F)cc23)ncc1F`, the cell viability was 67%.

Compound `CN(C)CCCNC(=O)c1ccc(-c2cc(O)c3ncccc3c2)cc1` returned a cell viability of 67.8%.

As to `Oc1c(C(Nc2nc3ccccc3s2)c2ccc(OC(F)F)cc2)ccc2cccnc12` (stereo not given), the cell viability is 57.5%.

Turning to `O=C(Nc1ccc(Cl)c(C(F)(F)F)c1)C(CCCl)C(=O)Nc1ccc(Cl)c(C(F)(F)F)c1`, the cell viability was 79%.

Regarding `CCC(CC)[C@H](NC(C)=O)[C@@H]1[C@H](O)[C@@H](C(=O)O)C[C@H]1NC(=N)N`, the cell viability was determined as 73.5%.

In the case of `CNCC(=O)OCc1cccnc1N(C)C(=O)OC(C)[n+]1cnn(C[C@](O)(c2cc(F)ccc2F)[C@@H](C)c2nc(-c3ccc(C#N)cc3)cs2)c1` (stereo not given in full), the cell viability is 60.6%.

With `COc1ccc(C2CNC(=O)C2)cc1OC1CCCC1` (stereo not given), the cell viability amounted to 69.5%.

`Nc1nc(N)c2c(Sc3ccccc3)cccc2n1`: the cell viability was determined as 68.7%.

Compound `O=C1[C@H](CC[C@H](O)c2ccc(F)cc2)[C@@H](c2ccc(O)cc2)N1c1ccc(F)cc1` yielded a cell viability of 73%.

The compound `O=[N+]([O-])c1cn2c(n1)OC[C@@H](OCc1ccc(OC(F)(F)F)cc1)C2` registered a cell viability of 64.4%.

Take `CC(C)Oc1ccc(-c2nc(-c3cccc4c3CC[C@@H]4NCCO)no2)cc1C#N`: the cell viability was 65.4%.

`CN(C)CCNC(=O)c1cccc2cccnc12` showed a cell viability of 61.2%.

In turn, `O=C(CC1Sc2ncnn2C1=O)Nc1ccc(Br)cc1` (stereo not given) showed a cell viability of 59.7%.

The compound `CC(=N)N1CC[C@H](SC2=C(C(=O)O)N3C(=O)[C@@H]([C@@H](C)O)[C@H]3C2)C1` returned a cell viability of 63.8%.

`N#Cc1c(F)c(Cl)c(NCc2ccccc2)c(C#N)c1F`: the cell viability came to 66.6%.

Compound `N[C@H]1CCC[C@H]1C(=O)O` showed a cell viability of 70.6%.

On to `Cc1cc(C)n2nc(C(=O)NS(=O)(=O)c3c(C)cccc3OC(F)(F)F)nc2n1`, for which the cell viability was 72.2%.

In turn, `Fc1ccc(-c2nc(-c3c[nH]c4ccc(Br)cc34)[nH]c2-c2ccc(F)cc2)cc1` showed a cell viability of 67.2%.

In turn, `CN(O)C(=O)c1cc2c(CN3CCC[C@H]3C(N)=O)cn(Cc3ccc(F)cc3)c2cn1` showed a cell viability of 64.1%.

(Values after the supplement of paper PMC10941209.)
